In the supplement of paper PMC6555819:

Assays:
Assay in all cases: PBM binding z-score (relative to random genomic background probes); higher = stronger binding; sequences stand for … in GC…GCGATTGACAGCGTAGAATGAAGG
[1] = tested on: FXR:RXRa (NR concentration 270 nM, RXRa partner concentration 90 nM)
Method in brief: (§1)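 Ligand-free nuclear receptor dimers were applied to custom Agilent 4×180K protein-binding microarrays whose double-stranded probes carried direct-repeat seeds, single-nucleotide variants, half-site ablations and random human genomic background sequences in 34-nt variable regions. Incubation lasted 1 h. Binding z-scores were computed against the random background probes from regression-normalized fluorescence.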

[2] = tested on: LXRa:RXRa (NR concentration 270 nM, RXRa partner concentration 90 nM)
Method in brief: as §1

[3] = tested on: LXRa homodimer (NR concentration 270 nM)
Method in brief: as §1

[4] = tested on: LXRb:RXRa (NR concentration 270 nM, RXRa partner concentration 90 nM)
Method in brief: as §1

[5] = tested on: LXRb homodimer (NR concentration 270 nM)
Method in brief: as §1

[6] = tested on: PPARa:RXRa (NR concentration 270 nM, RXRa partner concentration 90 nM)
Method in brief: as §1

[7] = tested on: PPARg:RXRa (NR concentration 180 nM, RXRa partner concentration 90 nM)
Method in brief: as §1

[8] = tested on: PPARg:RXRa 270nM:90nM, anti-RXR (NR concentration 270 nM, RXRa partner concentration 90 nM)
Method in brief: as §1

[9] = tested on: PPARg:RXRa 30nM:10nM, anti-RXR (NR concentration 30 nM, RXRa partner concentration 10 nM)
Method in brief: as §1

[10] = tested on: PPARg:RXRa 90nM:30nM, anti-RXR (NR concentration 90 nM, RXRa partner concentration 30 nM)
Method in brief: as §1

[11] = tested on: PPARg:RXRa DBDmut IVT, anti-RXR (DBD mutation: RXRa K156A/R161A, NR concentration 270 nM, RXRa partner concentration 90 nM)
Method in brief: as §1

[12] = tested on: PPARg:RXRa IVT, anti-PPARg (NR concentration 270 nM, RXRa partner concentration 90 nM)
Method in brief: as §1

[13] = tested on: PPARg DBDmut:RXRa IVT, anti-PPARg (DBD mutation: PPARg1 K132A/R137A, NR concentration 270 nM, RXRa partner concentration 90 nM)
Method in brief: as §1

[14] = tested on: PPARg DBDmut IVT, anti-PPARg (DBD mutation: PPARg1 K132A/R137A, NR concentration 270 nM)
Method in brief: as §1

[15] = tested on: PPARg homodimer (NR concentration 180 nM)
Method in brief: as §1

[16] = tested on: PXR:RXRa (NR concentration 270 nM, RXRa partner concentration 90 nM)
Method in brief: as §1

[17] = tested on: PXR homodimer (NR concentration 270 nM)
Method in brief: as §1

[18] = tested on: RARa:RXR (NR concentration 270 nM, RXRa partner concentration 90 nM)
Method in brief: as §1

[19] = tested on: RARa homodimer (NR concentration 270 nM)
Method in brief: as §1

[20] = tested on: RARb:RXRa (NR concentration 270 nM, RXRa partner concentration 90 nM)
Method in brief: as §1

Sequence | PBM binding z-score [1] | PBM binding z-score [2] | PBM binding z-score [3] | PBM binding z-score [4] | PBM binding z-score [5] | PBM binding z-score [6] | PBM binding z-score [7] | PBM binding z-score [8] | PBM binding z-score [9] | PBM binding z-score [10] | PBM binding z-score [11] | PBM binding z-score [12] | PBM binding z-score [13] | PBM binding z-score [14] | PBM binding z-score [15] | PBM binding z-score [16] | PBM binding z-score [17] | PBM binding z-score [18] | PBM binding z-score [19] | PBM binding z-score [20]
TCTCGAAGGACACGAAGGTCAGAGCTTTCCAGAG | 1.04 | 1.12 | -0.125 | 1.03 | -0.73 | 1.91 | 0.515 | 1.8 | 2.96 | 2.27 | 1.58 | 1.03 | -0.558 | -0.971 | 1.64 | 1.54 | 0.219 | 2.12 | 0.163 | 3.34
GCTAGCAGGCCCTTTGGGTCACTCAATGACGGGC | -0.0163 | -0.0683 | -0.519 | -0.325 | -1.53 | 0.647 | 0.157 | 0.373 | -0.568 | 0.116 | -0.306 | 0.697 | -0.724 | -0.795 | -0.401 | -0.203 | -0.555 | 0.51 | -0.612 | 0.879
TGATATAGGTAAAAGGTGAAAGTCGGTGTGGTAA | 1.72 | 1.59 | 0.194 | 1.96 | 0.256 | 5.88 | 9.54 | 8.88 | 8.67 | 9.7 | 5.38 | 5.55 | 1.59 | 1.77 | 1.8 | 1.68 | 0.555 | 2.78 | 1.18 | 2.05
TCTGCCAGGTCAACGATGGTCAGCTAATCTGCTA | 4.25 | 3.33 | 0.136 | 2.23 | 0.15 | 3.46 | 2.13 | 2.8 | 1.53 | 2.04 | 2.07 | 2.98 | 0.16 | 0.24 | 1.11 | 2.56 | -0.453 | 2.89 | -0.675 | 4.02
TCATATAGGTAAAAGCTGAAAGTCGGTGTGGTAA | 0.59 | 0.549 | -0.108 | 0.664 | -0.24 | 1.41 | 0.589 | 2.74 | 3.52 | 3.25 | 4.01 | 2.14 | 1.19 | 0.683 | 0.11 | 0.239 | -0.198 | 0.257 | 0.519 | 0.0291
GTTATTAGTTGAAAGGGCAACCGAATGATTCTCG | 1.4 | 1.73 | 1.19 | 1.56 | 1.28 | 3.14 | 3.9 | 5.52 | 3.84 | 5.47 | 1.31 | 1.82 | 1.34 | 1.6 | 3.38 | 1.26 | 1.4 | 1.87 | 3.11 | 2.55
GATACAGGGTCAAGGCCAGAGTGCGCGTATTGAT | 6.68 | 4.01 | 0.0458 | 3.51 | -0.343 | 5.4 | 5.81 | 5.34 | 2.09 | 4 | 2.75 | 4.1 | 0.884 | 0.0154 | 3.05 | 3.92 | 0.307 | 4.99 | 1.02 | 4.28
TAGCCTAGGTCAGATCGGCCCAGTATACGCTATA | 1.44 | 1.09 | -0.637 | 0.955 | -0.183 | 1.87 | 1.07 | 0.986 | -0.286 | 0.142 | 0.85 | 1.85 | -0.244 | -1.36 | -0.0384 | 0.228 | -0.754 | 0.84 | -0.69 | 2.95
ACTAGCACGCCAAGGGTCACTCAAGATTAGTCCG | 2.79 | 3.15 | 0.382 | 3.1 | -0.324 | 3.64 | 2.48 | 3.7 | 1.47 | 3.3 | 0.189 | 1.26 | -0.247 | -0.0799 | 2.55 | 3.56 | 0.0958 | 4.5 | 1.53 | 3.58
TCATATAGGTAAACACGTGAAAGTCCGTAAGTTA | 0.505 | 0.566 | 0.235 | 0.56 | 0.236 | 1.33 | 1.16 | 2.12 | 3.63 | 2.89 | 4.07 | 2.96 | 0.9 | 1.04 | 0.24 | 0.722 | 0.241 | 0.769 | 1.1 | 0.364
CCTAGCAGGCCGATCTGGGTCACTCAAGGCTTGA | 0.827 | 0.587 | -0.575 | 0.613 | -0.973 | 2.6 | 1.46 | 1.5 | -0.37 | 0.546 | 2.8 | 4.02 | -0.802 | -1.18 | 0.337 | 0.634 | -0.34 | 1.27 | -0.893 | 1.06
ATTATTAGTTGACTTAGGGCAACCGATACGACGC | 0.735 | 0.64 | 1.16 | 0.949 | 1.32 | 0.727 | 1.09 | 0.586 | 0.719 | 0.975 | 0.113 | 0.899 | 2.01 | 2.21 | 2.16 | 1.14 | 1.53 | 0.95 | 2.43 | 1.12
TCTATAAGTTGATTAGGGCAACCGAAACAGCGGA | 0.561 | 0.285 | 0.0111 | 0.135 | -0.0997 | 1.13 | 0.429 | 2.02 | 3.59 | 2.83 | 2.11 | 1.45 | 0.91 | 0.949 | 0.532 | 0.227 | 0.561 | 0.489 | 0.661 | 1.13
CATAGCAGGCCAGGGTCACTCAAGCATTTCGCTT | 2.42 | 1.71 | -0.165 | 2.2 | 0.0433 | 3.42 | 1.88 | 2.27 | 0.29 | 1.54 | 1.4 | 2.14 | -0.201 | -0.525 | 1.38 | 2.93 | -0.247 | 3.63 | -0.0529 | 2.79
CGTCAAAGTTCAAGGGAACGTAACAGAAAGCAGC | 6.3 | 5.44 | 2.42 | 3.12 | 0.895 | 4.42 | 3.85 | 4.64 | 1.76 | 3.48 | 0.445 | 1.36 | 0.481 | 1.2 | 2.69 | 3.89 | 2.32 | 3.09 | 1.28 | 5.11
